# An excerpt weighted towards active compounds, which were near 4.1% of everything screened.
# DAX1 inh-1 = NR0B1 (DAX1) inhibition | AID 504766 | inhibition, % at 6.75 µM | P51843 | HEK293 Gal4-DAX1 luciferase reporter, luminescence | hit rate 0.99% among 340,000;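 active means inhibition above the mean over all tested compounds plus 3 SD, cut at about 4.2% in these data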;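 further: 0% = DAX1-transfected cells with DMSO and 100% = empty-vector control cells with DMSO; inhibition shows as a rise in luminescence from relieved DAX1 repression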
# Target sequence (P51843 207-470 limits assumed): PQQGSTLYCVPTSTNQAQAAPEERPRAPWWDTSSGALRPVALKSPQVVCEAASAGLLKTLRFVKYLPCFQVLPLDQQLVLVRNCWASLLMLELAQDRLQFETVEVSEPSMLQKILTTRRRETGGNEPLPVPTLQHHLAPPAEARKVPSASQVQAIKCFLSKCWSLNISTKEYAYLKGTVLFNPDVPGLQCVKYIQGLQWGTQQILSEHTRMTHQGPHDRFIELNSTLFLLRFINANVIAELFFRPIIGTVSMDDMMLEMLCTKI
# ssDAF12 agonist = activates DAF-12 receptor from parasite S. stercoralis | HEK293 ssDAF-12/GRIP1 lit1-tk-luc reporter, luminescence; % of 3 µM dafachronic acid response | AID 652126 | activation, % at 6.8 µM | hit rate 1% among 370,000;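 active means activation above the mean over all tested compounds plus 3 SD, cut at about 0.9% in these data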;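 further: 0% = DMSO-only wells and 100% = 3 µM delta7-dafachronic acid wells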
# DAX1 inh-2 = blocks DAX1 repression of SF-1 activated StAR promoter; AID 652010; inhibition, % at 6.8 µM; hit rate 1.1% among 370,000; HEK293T StAR-luciferase reporter, SF-1/DAX-1 repression relief;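 active means inhibition above the mean over all tested compounds plus 3 SD, cut at about 3.6% in these data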;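 further: 0% = DAX-1 cells with DMSO and 100% = cells lacking DAX-1 with DMSO; higher inhibition means more luminescence from relief of DAX-1 repression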
# hcDAF-12 act = activators of H. contortus DAF-12 nuclear receptor. HEK293 hcDAF-12 lit1-tk-luc reporter, luminescence; 0% DMSO, 100% Δ7-dafachronic acid. activation, % at 6.8 µM. hit rate 1.4% among 370,000. AID 652067;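 active means activation above the mean of all tested compounds plus 3 SD, cut at about 5.5% in these data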;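 further: 100% = response to 3 µM Δ7-dafachronic acid high control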
# hgDAF-12 ag = hgDAF-12 agonism, primary luciferase screen; HEK293 GAL4-hgDAF12 UAS-luciferase reporter, agonist luminescence; normalized to butyrate control; activation, % at 6.8 µM; hit rate 1.8% among 370,000;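 active means activation above a cutoff set at the mean of all screened compounds plus 3 SD, cut at about 10% in these data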;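 further: 0% = DMSO wells and 100% = sodium butyrate wells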
# LXRb hcDAF ctr = counter-screen for hcDAF-12 agonists: agonists of human LXR-beta; HEK293 Gal4-LXR tk-luc reporter, luminescence, 24 h; normalized: DMSO 0%, positive control 100%; shares compounds with hcDAF-12 act; 3,400 tested, under 10 active; activation, % at 6.8 µM;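 active means mean percent activation of the reporter above a cutoff set as the average over tested compounds plus their standard deviation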
# hcDAF12 conf = confirmation of H. contortus DAF-12 agonists | shares compounds with hcDAF-12 act | HEK293 hcDAF-12 lit1-tk-luc reporter, luminescence; % of Δ7-dafachronic acid response | activation, % at 6.8 µM | hit rate 61% among 3,400 | AID 743032;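 active means mean activation across triplicate tests above the threshold derived from the earlier primary screen, cut at about 5.5% in these data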;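 further: 0% = DMSO only wells and 100% = 3 µM Δ7-dafachronic acid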
# * = called active by the depositor; · = not tested or not shown.
SMILES,DAX1 inh-1,ssDAF12 agonist,DAX1 inh-2,hcDAF-12 act,hgDAF-12 ag,LXRb hcDAF ctr,hcDAF12 conf
O=C(COCc1ccccc1)N1CC[C@H]2[C@H](CCCN2Cc2ccc(F)cc2)C1,·,-2,0,2,-4,·,·
COc1ccc(OCc2nc(N)nc(Nc3ccccc3)n2)cc1,0,0,0,-2,2,·,·
CCOC(=O)C1CCCN(C(=O)Cc2c(C(=O)O)[nH]c3ccccc23)C1 (centres undefined),1,0,0,6.8*,0,0,3
COc1ccccc1C(C#N)N1N=C(C)CC1c1ccccc1 (centres undefined),1,-1,0,-1,-1,·,·
CC(C)(C)OC(=O)N/N=C/c1c[nH]c2ccccc12,0,1.4*,1,11*,12*,0,6.6*
Cc1ccc2nc(-c3ccc(C#N)cc3)c(Cc3ccccn3)n2c1,·,0,3,1,6,·,·
O=C(CN1CCc2onc(-c3cccc(-n4cc(CO)nn4)c3)c2C1=O)N1CCOCC1,·,-1,1,1,6,·,·
O=C(CCc1nnc(Cc2cccc(C(F)(F)F)c2)o1)NCC(F)(F)F,2,-1,0,2,-2,·,·
Cc1occc1C(=O)N/N=C/c1ccc(Br)s1,2,0,2,1,8,·,·
CC(C)(C)c1ccc(-c2nnc3n2N=C(c2ccc(-c4ccccc4)cc2)CS3)cc1,·,-1,-1,-2,-1,·,·
O=C(Nc1ccc(F)cc1)OCCN1CCCC12CCC(c1ccccc1)CC2 (centres undefined),·,-2,·,-1,-1,·,·
O=C1C(=Cc2ccco2)C(=O)c2ccccc21,1,0,1,7.3*,10,0,2
Cc1ccc(-c2nc(NCCN3CCOCC3)c3ccccc3n2)cc1,2,0,2,6.8*,11*,0,6.4*
CCc1ccc(Nc2ncc3c(n2)CC(c2ccc(OC)cc2)CC3=O)cc1 (centres undefined),0,-1,-1,1,-1,·,·
O=C(/C(=C(\[O-])c1ccccc1)[n+]1ccc2ccccc2c1)c1ccc(Cl)cc1,3,0,0,9.8*,0,0,5
O=C(Nc1ccccc1O)c1ccc([N+](=O)[O-])cc1,0,1.4*,1,7.0*,6,0,3
CCn1c(SCc2ccccc2Cl)nc2ccccc21,3,-1,1,2,6,·,·
C#CCNC(=O)C[C@H]1C(=O)N(CC=C)C2=CCCC[C@@]21C(=O)OCC,·,-1,-1,-2,-1,·,·
O=C(O)CSc1nnc(NC(=O)c2ccc3c(c2)OCO3)s1,-2,-2,0,0,-1,·,·
Nc1nc2ncccn2c1-c1ccc(C(F)(F)F)cc1,·,0,-1,6.9*,-2,0,-1
COc1ccc(N2C(=O)c3[nH]nc(-c4ccccc4)c3C2c2ccc(F)cc2)cc1 (centres undefined),·,-1,-1,-2,-5,·,·
Cc1nnc(-n2cccc2)s1,·,0,1,7.2*,-2,0,3
N#CC(c1ccccc1O)N1N=C(c2ccccc2)CC1c1ccccc1 (centres undefined),4,1.6*,1,9.2*,8,1,7.3*
COc1cc(C#Cc2c(C=O)n(C)c3ccccc23)cc(OC)c1,0,0,0,6.9*,1,0,3
CCOC(=O)C1CCCCN1C(=O)CCc1nnc(-c2ccc3c(c2)OCO3)o1 (centres undefined),1,-1,3,7.7*,4,0,1
SMILES,DAX1 inh-1,ssDAF12 agonist,DAX1 inh-2,hcDAF-12 act,hgDAF-12 ag,LXRb hcDAF ctr,hcDAF12 conf
O=C(O)c1ccc2c(=O)n3c(nc2c1)/C(=C/c1ccc(C(F)(F)F)cc1)CC3,-1,-1,0,7.0*,1,0,1
COc1ccc(N=Cc2c(O)ccc3ccccc23)cc1,1,0,0,-1,0,·,·
Cc1noc(/C=C/N(C)C)c1S(=O)(=O)N1CCc2ccccc21,2,0,0,7.4*,-3,0,5.7*
CCc1noc(C)c1C(=O)Nc1ccccc1C(C)(C)C,1,-1,0,1,0,·,·
O=C(O)c1ccc(/C=N/NC(=O)c2ccc3c(c2)OCCO3)cc1,0,0,1,5,6,·,·
Cc1ccc(CSc2[nH]c(=O)ncc2C)cc1,-1,-1,0,-1,-1,·,·
O=C(Nc1ccccc1)c1cccc(C(=O)Nc2ccccc2)n1,0,-1,0,2,0,·,·
Cc1ccn(CCC(=O)N2CCCC(N3CCN(c4ccccc4C)CC3)C2)n1 (centres undefined),1,-1,0,-1,-3,·,·
Clc1ncccc1-c1nnn(-c2ccccc2)n1,1,0,2,6.8*,13*,2,7.0*
CC(=O)Nc1nc(-c2ccc(Cl)cc2)nc(C)c1C(C)=O,3,4.1*,0,6.6*,3,0,4
CCN(CC)c1ccc(/C=N/N(c2ccccc2)c2ccccc2)c(O)c1,0,1.1*,0,12*,6,0,5
CCc1ccccc1NC(=O)c1onc(C)c1Cl,0,0,1,9.4*,2,0,2
c1ccc2c(-c3nc4ncccc4o3)cccc2c1,2,0,0,8.3*,5,0,5.6*
S=C(Nc1ccccc1)c1nc2ccccc2s1,2,1.1*,1,9.2*,12*,1,8.9*
COc1cccc2c1OC[C@@H](CO)[C@H]2N(C)C(=O)Nc1ccc(Cl)cc1Cl,-3,-2,-2,-3,-6,·,·
CCn1c(COc2cccc3cccnc23)nnc1SCC(=O)OC,0,-2,0,0,-2,·,·
CC(C)N1CCN(Cc2ccoc2)CC1CCO (centres undefined),1,-2,0,0,-2,·,·
O=c1[nH]c2ccccc2c2nc3ccccn3c12,2,1.7*,1,8.1*,12*,0,9.5*
Cc1cccn2cc(-c3ccc(F)cc3)nc12,2,1.8*,3.9*,12*,11*,2,9.7*
C(=C\c1ccc2ccccc2n1)/c1ccccc1,-2,1.3*,2,14*,6,1,13*
Cc1ccc(NC(=O)c2sc3nc(C)cc(C)c3c2N)cc1,4,0,2,7.8*,12*,2,9.3*
CC(=O)N(/N=C1/C(=O)Nc2ccccc21)c1ccccc1,1,1.2*,1,12*,2,1,10*
COc1ccc(OC)c(NC(=O)CN2C(=O)NC(C)(c3ccc4c(c3)OCCO4)C2=O)c1 (centres undefined),0,-2,-2,0,-1,·,·
